For 30 molecules, Inhibition results are on record in ChEMBL document CHEMBL4513146, “CO-ADD screening of Karazin Kharkiv National University (Ukraine) compounds”.

The test system of one test is Klebsiella pneumoniae. As to conditions: Concentration 32 ug.mL-1;; ASSAY_TEST Inhibition of Bacterial Growth; detection method Absorption (OD600); MEDIA CAMHB; plate type 384well; NBS; CORNING #3640; time 18 hr.
Another test relates to Candida albicans. Particulars: Concentration 32 ug.mL-1; ASSAY_TEST Inhibition of Fungal Growth; detection method Absorption (OD530).
For another test, the system named is Cryptococcus neoformans. As to conditions: Concentration 32 ug.mL-1; ASSAY_TEST Inhibition of Fungal Growth; detection method Resazurin; Absorption (OD600-OD570); plate type 384well; NBS; CORNING #3640. (The colour change of resazurin is a common sign of viable cells or microbes.)

The structures appear in SMILES notation. Entries with a potency or affinity are not part of this list.

By Inhibition is commonly meant the change of the read-out against control, counted positive when it falls. For the molecule `Cc1ccc(-c2ccc3nn(CC(=O)Nc4ccc(C(C)C)cc4)c(=O)n3n2)cc1C`, the results for the Inhibition with Klebsiella pneumoniae, in the test on Candida albicans and with Cryptococcus neoformans were 2.75%, 3.46% and -11.72%, respectively.

Take `CCC(C)NC(=O)CCn1c(=O)c2ccccc2n2c(=O)n(CC(=O)NCc3cccs3)nc12` (stereo not given): the Inhibition is listed as 12.47% in the test on Klebsiella pneumoniae, 0.11% in the test with Candida albicans and -24.13% with Cryptococcus neoformans.

In the case of `CCc1ccc(NC(=O)Cn2nc3cc(C)nc(Nc4ccc(F)c(C)c4)n3c2=O)cc1`, the Inhibition in the test on Klebsiella pneumoniae is given as 8.35%; with Candida albicans it was 8.83%; with Cryptococcus neoformans it was -9.39%.

Take `Cc1nnc2ccc(S(=O)(=O)N(Cc3ccc(F)cc3)c3ccc(Cl)cc3)cn12`: the Inhibition is 9.19% in the test on Klebsiella pneumoniae, 1.14% in the test with Candida albicans and -10.26% with Cryptococcus neoformans.

For `Cc1cc(C)cc(N(Cc2ccc(F)cc2)S(=O)(=O)c2cccn3c(C)nnc23)c1`, the Inhibition with Klebsiella pneumoniae is -0.28%; in the test with Candida albicans it was 0.42%; in the test on Cryptococcus neoformans, -5.4%.

For the molecule `CCOC(=O)c1cccc(NC(=O)Cn2nc3c(Oc4cccc(C)c4C)nccn3c2=O)c1`, the Inhibition in the test on Klebsiella pneumoniae is reported as -1.37%; in the test on Candida albicans, -0.11%; in the test with Cryptococcus neoformans, -1.74%.

With `CCc1nnc2c(SCC(=O)Nc3ccc(C)cc3Cl)nc3ccccc3n12`, the Inhibition in the test with Klebsiella pneumoniae was 11.28%; in the test on Candida albicans it was 1.59%; in the test on Cryptococcus neoformans it was -8.66%.

Regarding `Cc1ccc(-n2ccn3c(=O)n(Cc4ccccc4)nc3c2=O)cc1C`, the Inhibition with Klebsiella pneumoniae was -0.96%; in the test on Candida albicans it was 0.88%; in the test with Cryptococcus neoformans, -10.01%.

As for `COc1cc(NC(=O)C(C)Sc2nnc3c(=O)n(-c4cccc(OC)c4)ccn23)cc(OC)c1` (stereo not given), the Inhibition with Klebsiella pneumoniae was 2.2%; with Candida albicans it was -0.84%; with Cryptococcus neoformans, -10.32%.

Take `COc1ccc(-c2cc3c4nnc(SCC(=O)Nc5cc(Cl)ccc5C)n4ccn3n2)cc1`: the Inhibition with Klebsiella pneumoniae is given as 0.68%; in the test on Candida albicans, 28.62%; with Cryptococcus neoformans it was -34.55%.

Turning to `O=C(Cn1nc2c3c4c(sc3ncn2c1=O)CCCC4)N1CCc2ccccc2C1`, the Inhibition was 9.79% in the test with Klebsiella pneumoniae, 4.18% with Candida albicans and -11.61% in the test on Cryptococcus neoformans.

As for `COc1ccc(-c2cc3c4nn(CC(=O)Nc5cccc(OC)c5)c(=O)n4ccn3n2)cc1`, the Inhibition in the test on Klebsiella pneumoniae was 10.26%; with Candida albicans, 17.22%; in the test with Cryptococcus neoformans it was -23.01%.

Take `CC(=O)c1cccc(NC(=O)CSc2nc3ccccc3n3c(C)nnc23)c1`: the Inhibition is 2.18% in the test on Klebsiella pneumoniae, 5.91% in the test with Candida albicans and -6.11% in the test with Cryptococcus neoformans.

As to `COc1cccc(CNC(=O)CSc2nnc3c(=O)n(-c4cccc(OC)c4)ccn23)c1`, the Inhibition in the test with Klebsiella pneumoniae is recorded as 10.15%; in the test on Candida albicans it was 1.25%; in the test with Cryptococcus neoformans, -6.98%.

On to `Cc1ccc(Oc2nccn3c(=O)n(CC(=O)Nc4cc(F)ccc4F)nc23)cc1`, for which the Inhibition in the test on Klebsiella pneumoniae is on record as 10.7%; in the test on Candida albicans, 4.41%; in the test with Cryptococcus neoformans, -11.42%.

In the case of `NC(=O)CSc1nnc2c(=O)n(-c3ccccc3)ccn12`, the Inhibition in the test on Klebsiella pneumoniae was 15.37%; with Candida albicans it was 2.06%; in the test on Cryptococcus neoformans it was -20.31%.

As for `CCOc1ccc(-n2ccn3c(SCC(=O)Nc4ccc(Cl)cc4)nnc3c2=O)cc1`, the results for the Inhibition in the test with Klebsiella pneumoniae, with Candida albicans and in the test with Cryptococcus neoformans were 5.78%, 3.69% and -6.67%, respectively.

`Cc1ccc(-n2ccn3c(=O)n(Cc4ccc(F)cc4)nc3c2=O)cc1C`: the values for the Inhibition in the test with Klebsiella pneumoniae, with Candida albicans and in the test with Cryptococcus neoformans were 10.23%, 1.58% and -18.28%, respectively.

In the case of `COc1cccc(Cn2nc3c(=O)n(-c4cccc(Cl)c4C)ccn3c2=O)c1`, the Inhibition is recorded as -11.12% with Klebsiella pneumoniae, 6.64% in the test on Candida albicans and -14.85% in the test on Cryptococcus neoformans.

As to `CCc1nnc2c(S(=O)(=O)N(Cc3ccc(F)cc3)c3ccc(Cl)cc3)cccn12`, the Inhibition is on record as 7.23% in the test on Klebsiella pneumoniae, 3.47% with Candida albicans and -6.36% with Cryptococcus neoformans.

In the case of `Cc1ccccc1N1CCN(c2nccn3c(=O)n(CC(=O)NCc4ccc(Cl)cc4)nc23)CC1`, the Inhibition was 7.17% with Klebsiella pneumoniae, 45.71% in the test on Candida albicans and -4.38% with Cryptococcus neoformans.

As to `Cc1ccc2c(c1)N(C(=O)Cn1nc3ccc(SCc4ccc(Cl)cc4)nn3c1=O)CCO2`, the Inhibition was 7.49% in the test on Klebsiella pneumoniae, 29.58% with Candida albicans and -22.86% with Cryptococcus neoformans.

For `CSc1cccc(NC(=O)Cn2nc3ccc(SC(C)(C)C)nn3c2=O)c1`, the Inhibition is 7.55% in the test on Klebsiella pneumoniae, 2.25% with Candida albicans and -15.09% in the test on Cryptococcus neoformans.

Take `COc1ccc(-c2cc3c4nnc(SCC(=O)Nc5ccccc5F)n4ccn3n2)cc1`: the values for the Inhibition with Klebsiella pneumoniae, with Candida albicans and with Cryptococcus neoformans were 6.81%, -0.08% and -26.1%, respectively.

As for `COc1ccc(NC(=O)Cn2nc3ccc(SCc4ccc(Cl)cc4)nn3c2=O)cc1OC`, the Inhibition in the test with Klebsiella pneumoniae is given as -4.29%; in the test on Candida albicans it was 32.62%; in the test with Cryptococcus neoformans it was -6.53%.

Regarding `Cc1ccc(NC(=O)Cn2nc3c(SC4CCCCC4)nccn3c2=O)c(Br)c1`, the Inhibition was 3.74% in the test on Klebsiella pneumoniae, 0.73% in the test on Candida albicans and -7.42% in the test with Cryptococcus neoformans.

As for `CCc1nnc2c(SCC(=O)Nc3ccc4c(c3)OCCO4)nc3ccccc3n12`, the results for the Inhibition in the test on Klebsiella pneumoniae, in the test with Candida albicans and in the test with Cryptococcus neoformans were 7.64%, 5.98% and -5.14%, respectively.

Turning to `COc1cc(NC(=O)Cn2nc3c(Oc4ccccc4)nccn3c2=O)cc(OC)c1OC`, the Inhibition in the test with Klebsiella pneumoniae is listed as 10.24%; with Candida albicans, 3.29%; with Cryptococcus neoformans, -9.79%.

As for `Cc1ccc(CNC(=O)c2ccc3nn(CC(=O)Nc4ccc(C(F)(F)F)cc4)c(=O)n3c2)cc1`, the values for the Inhibition with Klebsiella pneumoniae, in the test on Candida albicans and with Cryptococcus neoformans were 8.75%, 7.7% and -15.23%, respectively.

As for `COc1ccc(CNC(=O)CCc2nnc3ccc(-c4ccccc4)nn23)cc1OC`, the Inhibition in the test with Klebsiella pneumoniae is recorded as 15.01%; in the test on Candida albicans, -1.16%; with Cryptococcus neoformans, -12.03%.
